According to PubChem BioAssay (NCI):
Compounds without any hit were thinned out: in the full panel of roughly 83,000, 20% have a hit.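 In brief: 96-well plates, 48 h treatment, single concentration, percent growth endpoint.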 Unmarked numbers belong to inactive results. Activity calls are given as the source filed them.

tested on: SK-OV-3 ovarian; assay: NCI-60 one-dose screen, 48 h (100 = growth as untreated, 0 = no growth, -100 = all killed); conditions: 10 µM unless noted
Experimental: Growth inhibition of the SK-OV-3 human tumor cell line is measured as a screen for anti-cancer activity. Cells are grown in 96 well plates and exposed to the test compound for 48 hours. Compounds are tested at a single concentration, which is 10^-5 M for most compounds. The reported endpoint is percent growth (GI% or GIPRCNT), where numbers from 0 - 100% represent growth inhibition, and numbers from -100% - 0 represent cell death. For example, a value of 40 represents 60% growth inhibition. A value of 0 means no net growth occurred over the course of the experiment. A value of -40 indicates 40% of cells at the beginning of the experiment died by the end of the experiment. A value of -100 means all cells are dead at the end of the experiment.
NCI-60 Human Tumor Cell Lines Screen was performed using the standard one-dose NCI protocol, which is described in more detail at https://dtp.cancer.gov/discovery_development/nci-60/default.htm.
Compounds with GIPRCNT values below 10 were considered active. Activity score was based on GIPRCNT using the following formula: […]
Score is 0 for GIPRCNT values of 100 or above, 50 for GIPRCNT values of 0, and 100 for GIPRCNT values of -100.

Row | SMILES | growth
1 | C=C1C(=O)O[C@H]2[C@H](O)[C@@H](C)CCC/C(C)=C/CC[C@@]3(C)O[C@@H]3C[C@@H]12 | 96.8%
2 | CC1=C(C#N)C(C)(C)C(C#N)=C(C)N1 | 110%
3 | O=c1c2cccc3c(Nc4ccc(F)cc4)ccc(c32)c2nc3ccccc3n12 | 101%
4 | COc1ccc(N=C2NN=C(c3ccc(F)cc3)CS2)cc1OC | 104%
5 | Nc1ccccc1C#C/C=C\C#Cc1cccc(O)c1 | 74.4%
6 | CC1=NN2C(=NC3=C(CCC/C3=C\c3ccc(Cl)cc3)C2c2ccc(Cl)cc2)S1 (stereo not given) | 115%
7 | CC(=O)/C=C/c1cc2cc(Cl)ccc2[nH]c1=O | 88.7%
8 | c1cncc(CNc2ccccc2-c2nnc(Nc3ccc4c(c3)OCCO4)o2)c1 | -4.48% (active)
9 | COc1cc(OC)c(C(=O)/C=C/c2cccc(C(F)(F)F)c2)c(OC)c1 | 42.1%
10 | COc1ccc(-c2nc3sccn3c2-c2ccnc(NCCCNS(=O)(=O)c3ccc4ccccc4c3)n2)cc1 | 95.1%
11 | COc1ccc(OC)c(-c2ccc(-c3ccccc3N)c3[nH]c4ccccc4c23)c1 | 88.6%
12 | Nc1nc(-c2ccccc2)cs1 | 99.4%
13 | O=C(CCC(=O)OC1CCCC1)OC1CCCC1 | 110%
14 | CCNC(=O)C1CCCN1C(=O)C(CCCN=C(N)N)NC(=O)C(CC(C)C)NC(=O)C(CC(C)C)NC(=O)C(Cc1ccc(O)cc1)NC(=O)C(CO)NC(=O)C(Cc1c[nH]c2ccccc12)NC(=O)C(Cc1cnc[nH]1)NC(=O)C1CCC(=O)N1 (stereo not given) | 98.2%
15 | CC(=O)Nc1ccc(S(=O)(=O)N2C(=O)CCC2C(=O)Nc2ccccc2)cc1 (stereo not given) | 57.5%
16 | O=C(/C=C/CN1CCCCC1)Nc1cc2c(Nc3ccc(F)c(Cl)c3F)ncnc2cc1OCCOC(F)F | -6.19% (active)
17 | Cc1cccc2cc(/C=C/C(=O)/C=C/c3ccc(Cl)cc3)c(=O)[nH]c12 | 91.5%
18 | CCOC(=O)[C@H](CSSc1ncnc2cc[nH]c12)NC(=O)[C@@H](C)c1ccc2cc(OC)ccc2c1 | 8.34% (active)
19 | Nc1nc(-c2cc3ccccc3o2)cc(=O)c(=O)[nH]1 | 96.7%
20 | COc1cc2nc(Cl)nc(NCCO)c2cc1OC | 119%

Row | SMILES | growth
21 | CCn1cc(C(=O)O)c(=O)c2cc(F)c(N3CCN(S(=O)(=O)c4ccc(Cl)cc4Cl)CC3)cc21 | 1.7% (active)
22 | COc1ccc(C2NC3=C(CCCC3)C(C#N)(C#N)C2(C#N)C#N)cc1 (stereo not given) | 99.5%
23 | Cc1cc(C(=O)O)c(N)c(C)n1 | 129%
24 | COc1ccc(C2SCC(=O)N2NC(=O)c2ccc(NC(=O)c3ccccn3)cc2)cc1OC (stereo not given) | 102%
25 | O=C(NCCc1c[nH]c2ccccc12)C1Cc2ccccc2CN1C(=O)c1ccco1 (stereo not given) | 125%
26 | Cc1ccc2nc(-c3c(N)n[nH]c3CCCO)[nH]c(=O)c2c1 | 108%
27 | CCCCC(N)(C(=O)O)C1CCCC1 (stereo not given) | 117%
28 | Oc1ccc(Cl)cc1-c1cc(-c2ccc(Cl)cc2)n[nH]1 | 79%
29 | COc1cc(NC(=O)CCl)ccc(=O)c1 | 73.9%
30 | CCCCCCCCCCCCCCCCC(Br)C(=O)O (stereo not given) | 118%
31 | O=C(Nc1ccc(Cl)cc1)c1cc(-c2ccc(F)cc2)c2sc(=O)[nH]c2n1 | 0.427% (active)
32 | O=C(Nc1ccc(F)cc1)c1cc([N+](=O)[O-])ccc1O | 84%
33 | O=[N+]([O-])c1cccc(-c2cc(-c3cc(Br)ccc3O)[nH]n2)c1 | 30.6%
34 | CC(C)C[C@H](NC(=O)Cn1ccc(NCc2ccccc2)cc1=O)B(O)O | 56.5%
35 | CCCCCCCCCCCCNC(=S)N/N=C/c1ccc(Cl)c(Cl)c1 | 114%
36 | C=C1C(=O)O[C@H]2[C@H]1CC/C(COC(=O)NCc1cc(OC)cc(OC)c1)=C\CC[C@@]1(C)O[C@@H]21 | 81.7%
37 | COc1cc(/C=C2\CCCC3=C2N=C2SC(C)=NN2C3c2cc(OC)c(OC)c(OC)c2)cc(OC)c1OC (stereo not given) | 60.3%
38 | COC1=CC(c2ccc[nH]2)=N/C1=C\c1[nH]c(C)c(CCCn2cc(CCCCCCCCC[C@@H]3Cc4cc(O)ccc4C4CC[C@]5(C)[C@@H](O)CC[C@H]5C43)nn2)c1C (stereo not given in full) | 84%
39 | CC(Cc1nnc(SCC(=O)Nc2ccc(I)cc2)n1N)c1ccccc1 (stereo not given) | 97.8%
40 | COc1cccc(/C=C2\SC(N3CCN(c4ccccn4)CC3)=NC2=O)c1 | 111%
